Assay results as given in PubChem BioAssay AID1347165 (National Center for Advancing Translational Sciences (NCATS), 2019).
The whole screen tested about 220,000 compounds, of which about 5,700 (2.6%) were called active. Not shown: some 18% with an inconclusive outcome. This excerpt belongs to a sample that is enriched for actives. Values without a mark were called inactive. Calls follow the shape of the dose curve; as a rule, active = well fitted inhibition curve with a large enough effect; inconclusive = small, poorly fitted or top-dose-only effect; inactive = no such curve, though single readings can be large or run the other way.

Target: Lysine-specific demethylase 5B (Homo sapiens) (UniProt Q9UGL1)
Assay: Primary screen for KDM5B Histone Demethylases FDH-coupled qHTS; also: nearly all actives have a fitted effect of over 70% in size; as to activity change, negative = inhibition: 0% is about no effect
Settings: FDH-coupled NADH fluorescence (FDH is formaldehyde dehydrogenase); series mostly up to 57.7 µM; activity change, negative = inhibition: at the top concentration
Method in brief: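 KDM5BΔAP (200 nM final) in 50 mM HEPES pH 7.5, 0.01% Tween-20 was preincubated 10 min at RT with compound over a concentration range. Substrate mix (H3K4me3 12.5 µM, α-KG 25 µM, Fe²⁺, ascorbate, NAD⁺, FDH) was added, and NADH fluorescence change over 30 min gave dose-response curves.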
Potency is read from the fitted curve at half-maximal effect.

Chain of Lysine-specific demethylase 5B (Homo sapiens) (Q9UGL1 whole entry, looked up): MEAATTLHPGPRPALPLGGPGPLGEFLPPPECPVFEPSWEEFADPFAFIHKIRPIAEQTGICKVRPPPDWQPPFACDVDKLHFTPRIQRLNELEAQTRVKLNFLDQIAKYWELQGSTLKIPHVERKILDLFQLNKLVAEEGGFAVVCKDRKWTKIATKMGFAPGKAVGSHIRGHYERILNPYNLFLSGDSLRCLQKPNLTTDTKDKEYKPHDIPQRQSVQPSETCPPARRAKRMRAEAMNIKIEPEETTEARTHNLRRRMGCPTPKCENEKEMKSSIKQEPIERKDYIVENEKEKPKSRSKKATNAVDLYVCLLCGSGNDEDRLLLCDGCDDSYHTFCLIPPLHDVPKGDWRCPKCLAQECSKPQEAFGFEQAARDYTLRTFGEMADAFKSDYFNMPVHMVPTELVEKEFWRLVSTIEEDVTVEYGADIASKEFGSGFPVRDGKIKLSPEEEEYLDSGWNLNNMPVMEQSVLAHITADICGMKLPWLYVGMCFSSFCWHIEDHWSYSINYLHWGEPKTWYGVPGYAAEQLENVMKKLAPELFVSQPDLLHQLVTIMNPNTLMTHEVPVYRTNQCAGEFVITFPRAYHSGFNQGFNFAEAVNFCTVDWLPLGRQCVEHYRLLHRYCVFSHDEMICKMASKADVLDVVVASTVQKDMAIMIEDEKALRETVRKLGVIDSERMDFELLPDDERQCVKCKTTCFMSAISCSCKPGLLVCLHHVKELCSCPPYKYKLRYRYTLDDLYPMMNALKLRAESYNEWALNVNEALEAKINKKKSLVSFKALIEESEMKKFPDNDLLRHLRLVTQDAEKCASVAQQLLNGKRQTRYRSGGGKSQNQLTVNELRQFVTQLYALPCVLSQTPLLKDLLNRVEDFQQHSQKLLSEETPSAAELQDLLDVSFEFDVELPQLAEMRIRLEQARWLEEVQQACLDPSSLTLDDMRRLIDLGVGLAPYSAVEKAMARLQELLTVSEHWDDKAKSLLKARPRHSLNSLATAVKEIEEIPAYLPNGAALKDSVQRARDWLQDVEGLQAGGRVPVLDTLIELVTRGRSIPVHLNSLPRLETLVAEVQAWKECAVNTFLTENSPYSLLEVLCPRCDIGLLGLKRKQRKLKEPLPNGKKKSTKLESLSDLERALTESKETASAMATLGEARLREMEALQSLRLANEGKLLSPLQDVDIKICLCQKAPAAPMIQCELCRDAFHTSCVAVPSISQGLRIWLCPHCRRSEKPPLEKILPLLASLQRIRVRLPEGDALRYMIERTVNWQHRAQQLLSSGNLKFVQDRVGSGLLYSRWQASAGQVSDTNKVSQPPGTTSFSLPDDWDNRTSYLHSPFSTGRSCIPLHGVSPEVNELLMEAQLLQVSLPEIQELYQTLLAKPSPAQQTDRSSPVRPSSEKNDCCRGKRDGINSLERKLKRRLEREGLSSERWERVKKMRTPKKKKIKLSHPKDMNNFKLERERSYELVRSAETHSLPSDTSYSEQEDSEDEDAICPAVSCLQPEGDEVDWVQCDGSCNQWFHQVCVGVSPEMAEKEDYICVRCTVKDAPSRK

Compound | activity change, negative = inhibition | Potency
COc1cccc(-c2ncc3c(n2)OCCN(Cc2ccc(F)cc2F)C3=O)c1OC | -12.7% [at 86.2 µM] | –
c1cc(-c2ccc3c(c2)OCCCO3)n2ncnc2n1 | – | 15.8 µM (active)
CCOC(=O)C(NC(=O)/C=C/c1c(Cl)cccc1Cl)C(=O)OCC | 25.9% | –
Cc1ccc(CN2CCOc3cc([S+](=O)([O-])N(C)C)ccc3C2)c(F)c1 | -17.1% [at 86.2 µM] | –
COCCNc1ncccc1-c1noc([C@@H]2CCCN2Cc2ccc3c(c2)OCO3)n1 | – | 31.6 µM (active)
CNC(=O)c1sc(NCc2ccccc2OC)nc1C | -25% | –
Cc1ccc2nc(NC(C)(C)CO)nc(-c3ccccc3)c2c1 | 120% | –
COc1ccc(NC(=O)Cn2cccc2-c2nc(-c3ccc4c(c3)OCO4)no2)c(OC)c1 | 3.86% | –
O=C(NNC(=O)C1CCC1)c1ccccc1 | 26.8% | –
Cc1nc(N(C)C)ncc1C(=O)N[C@@H]1CCOC[C@H]1Oc1ccccn1 | – | 25.1 µM (active)
CC(=O)c1ccc(NC(=O)COC(=O)C2CCN(c3ccc(C(F)(F)F)cn3)CC2)cc1 | -18.1% | –
Cn1ncc2c(Nc3cccc4c3CCCC4)ncnc21 | -4.66% | –
O=C(O)C/C(=C/c1cccc(Cl)c1)c1nc2ccccc2o1 | -27.5% | –
COc1cc(CNCC(O)c2ccccc2)ccc1Oc1nnnn1-c1ccccc1 (stereo not given) | 22.5% | –
CCCn1c(CN2CCCCC2)nc2cc(NC(=O)c3cc(OC)c(OC)c(OC)c3)ccc21 | 5.88% | –
O=C(/C=C/c1ccc(-c2cc(Cl)ccc2Cl)o1)c1ccc(F)cc1 | -4.81% | –
O=C(NCc1ccccn1)C1c2ccccc2C(=O)N(C2CCCC2)C12CCCC2 (stereo not given) | 22.4% | –
CCN(CC)c1nc2ccccc2nc1C(=O)Nc1ccccc1C | -17.6% | –
NC(=O)CN1CCC(NC(=O)c2cccc(F)c2)CC1 | 8.54% | –
COCCOc1ccc(-c2noc([C@@H]3CCCN3Cc3cccnc3)n2)cn1 | -24.5% [at 86.2 µM] | –
Cc1cc(Br)ccc1NC(=O)CN(C)Cc1ncc(-c2ccc(F)cc2)o1 | -15.3% | –
COc1ccc(-c2[nH]nc3ncc(-c4cn[nH]c4)nc23)cc1F | -28.7% [at 86.2 µM] | –

Compound | activity change, negative = inhibition | Potency
Cc1noc(-c2cccn3c(CNC(=O)CCc4ccccc4)nnc23)n1 | – | 22.4 µM (active)
CCOC(=O)c1ccoc1CN1CCCC(O)C1 (stereo not given) | 27.4% | –
COc1ccccc1C(=O)N1CCC2(CC1)C(=O)Nc1ccccc12 | 6.29% [at 149 µM] | –
Cc1csc(SCc2cc(Cl)c3c(c2)OCCO3)n1 | 14.3% | –
O=C(COc1ccccc1)N1CC2(C1)CN(Cc1ccc(Cl)cc1)C(=O)O2 | -3.94% [at 86.2 µM] | –
Cc1nn2c(c1-c1ccccc1-c1ccccc1)N(C(=O)CN1CCOCC1)CCC2 | -14.2% [at 86.2 µM] | –
O=C(c1ccccc1F)N1CCC2(CC1)C(=O)Nc1ccccc12 | -1.94% [at 149 µM] | –
Cc1cnc(C)c(N2CCN(C(=O)[C@H]3CC[C@@H](N)C3)CC2)n1 | – | 22.4 µM (active)
CCC(C)C(NC(=O)NCc1ccc(C)cc1)C(=O)O (stereo not given) | 23.5% | –
O=[N+]([O-])c1cccc(-c2noc([C@@H]3C[C@@H](O)CN3Cc3cccc(OC(F)(F)F)c3)n2)c1 | -27% | –
Cc1cccnc1C(=O)N[C@@H]1CN(c2ncccn2)C[C@H]1CO | – | 20 µM (active)
O=C1CCN(C(=O)c2ccc3ccccc3n2)CCCCCCN1 | -0.0005% | –
CCOc1ccc(/C=C2/Cc3c(O)cccc3C2=O)cc1 | 11.1% | –
COc1cccc(S(=O)(=O)NCc2ccc(C(=O)NCc3ccccn3)cc2)c1 | -7.31% | –
COc1ccc(CNC(=O)c2cc3c(s2)CN(C2CC2)C3)cc1OC | – | 11.2 µM (active)
Cc1c(-c2ccc(F)cc2)[nH]c2ccc(CNC(=O)c3ccc(CO)o3)cc12 | – | 22.4 µM (active)
O=C(Nc1ccccc1C(F)(F)F)N1CCC(N2CCN(Cc3ccccn3)C(=O)C2=O)CC1 | 19.7% | –
COCCNC(=O)Cc1c[nH]c2ncc(-c3cccnc3OC)cc12 | – | 31.6 µM (active)
Cc1ccc(C(=O)N2CC[C@H](CO)[C@H](NC(=O)C3CC3)C2)cn1 | -23.3% | –
Oc1ccc(-c2nc(-c3ccccc3F)cs2)cc1 | -17.7% | –
Cc1cc2oc(=O)cc(CN3CCN(CCc4ccncc4)CC3)c2cc1C | -2.75% | –
C=CCNC(=O)C[C@@H]1CCN(C(=O)c2cccnc2)C[C@@H]1CC | 26% [at 86.2 µM] | –

Compound | activity change, negative = inhibition | Potency
Cc1ccc(CNC(=O)[C@H](C)NC(=O)[C@@H]2Cc3ccccc3CN2)cc1 | 5.1% | –
c1ccc(CNCc2cccc3ccccc23)cc1 | -14.2% | –
COc1ccc(-c2noc(-c3cccn3CC(=O)Nc3cc(Cl)ccc3OC)n2)cc1F | 27.2% | –
Cn1cccc1CN1CCn2c(nn(-c3cccc(Cl)c3)c2=O)C1 | – | 63.1 µM (active)
CCn1c2c(c(=O)n1Cc1ccccc1)CCN(C(=O)Cc1ccc3c(c1)OCO3)C2 | -3.03% [at 86.2 µM] | –
COCc1noc(-c2ccc(NCCN3CCNC3=O)nc2)n1 | 30.3% | –
COc1ccc(-n2nc(-c3ccccc3)n(CC(=O)N(C)CC(C)C)c2=O)cc1 | – | 31.6 µM (active)
COCc1nnc(NC(=O)C2c3ccccc3C(=O)N(C3CCCC3)C23CCCC3)s1 (stereo not given) | -17.5% | –
O=C(OCc1cccc(Cl)c1)c1ccc(N2CCOCC2)nc1 | -16.1% | –
COc1ccc(CNc2nc(-c3ccc(Cl)cc3)nn2S(=O)(=O)c2ccc(C)cc2)cc1 | 3.11% | –
COc1ccc(-c2ocnc2C(=O)Nc2cccc(Cl)c2)cc1 | 10.2% | –
CCc1ccc(N(CC)C(=O)C(=O)c2c[nH]c3ccccc23)cc1 | -2.57% | –
Cc1cn2nc(C(=O)Nc3ccc(F)cc3C)cc2c(N(C)Cc2ccccc2)n1 | – | 20 µM (active)
COc1ccc(NC(=O)C2(C)CN(C)Cc3ccc(Nc4cccc(OC)c4)nc32)cc1 (stereo not given) | – | 14.1 µM (active)
O=S(=O)(NCCc1csc2nc(-c3ccccc3)nn12)c1cc(Cl)ccc1Cl | 5.42% | –
N#CCCN1CCN(C(=O)c2cn3ccnc(-c4ccc(F)cc4)c3n2)CC1 | -25.6% | –
O=C(c1nc2c(o1)CCN(Cc1ccccc1F)CC2)N1CCOCC1 | -4.96% [at 86.2 µM] | –
O=C(CCn1cncn1)N1CCc2[nH]nc(-c3cccc4ccccc34)c2C1 | -15% | –
Cc1ccc(-c2ccc3nnc(CNC(=O)c4ccccn4)n3n2)cc1 | – | 31.6 µM (active)
COc1ccccc1-c1cc(-c2cn[nH]c2)c2cncn2c1 | -2460% [at 115 µM] | –
O=C1CC(c2nc(-c3ccc(Oc4ccccc4)cc3)no2)CN1c1ccccc1 (stereo not given) | 21.5% | –
